A short description of test [1]: Her2 expression decrease, cell viability multiplex – SKBR3 breast tumor cells, AlphaScreen, ATP viability, primary screen (AID 461;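 active means Her2 level under about 52% in both replicate screens, with viability over 70% of control, limit read from the data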;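 on Her2 level: lower value means less Her2 protein in the cells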;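 on viability: percent of carrier control wells set as 100% viability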). The conditions noted are these: SKBR3 Her2 protein level, 18-24 h, measured here: SKBR3 viability, ATP luminescence, at 10 µM.
Test [2] has as its target Receptor tyrosine-protein kinase erbB-2 (Homo sapiens) (UniProt P04626). Described as above. The conditions noted are these: 18-24 h, at 10 µM, stronger effect = lower value.
The nature of test [3]: reduced viability of SK-BR-3 breast cancer cells – cell-based, 24 h, human, pilot screen (AID 572;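 active means viability at or below 10% of carrier control in both of two separate runs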;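 further: compound exposure lasted between 18 and 24 h rather than exactly 24 h; 100% = carrier-treated control wells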). Particulars: SK-BR-3 viability, CellTiter-Glo luminescence, at 10 µM, stronger effect = lower value.
A short description of test [4]: HUVEC growth inhibition – cell-based, human, primary screen (AID 575;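 active means viability at or below 30% in both replicate assays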;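 further: 100% = median of untreated cell wells with 0.1% DMSO on each plate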). Particulars: HUVEC proliferation, CellTiter-Glo luminescence, 72 h; at 10 µM; stronger effect = lower value.
A short description of test [5]: H69AR cell proliferation blockers – human, duplicate replicates, primary screen (AID 580;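 active means viability at or under a set limit in both replicates, limit being median viability minus 3 SD, cut at about 48% in these data, passing the limit was not always enough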;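 further: 100% = mean luminescence of untreated wells and 0% = no signal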). The conditions noted are these: H69AR lung tumor cells viability, ATP luminescence, 72 h; at 10 µM; stronger effect = lower value.
Test [6] can be described thus: MRP1 drug-resistance reversers in H69AR cells – cell-based, doxorubicin co-treatment, pilot screen (AID 601;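 active means viability loss from added drug above about 55%, and viability with drug at most 40%, in both replicates, limit read from the data, passing the limit was not always enough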). Particulars: CellTiter-Glo, 72 h, at 10 µM; for differential viability (reversal): stronger effect = higher value.
Test [7] is described as follows: yeast transport mutant growth inhibition pilot in 384-well plates, post-Golgi transport modulator project (AID 636; in the data active means inhibition above about 31%). The conditions noted are these: absorbance 615 nm, about 18 h, stronger effect = higher value.
The nature of test [8]: growth suppression of yeast trafficking mutant, preliminary HTS, modulators of trafficking downstream of Golgi apparatus project, 1536-format plate, OD 615 nm (AID 637; in the data active means inhibition above about 30%). The conditions noted are these: yeast transport mutant growth, absorbance 615 nm, 18 h; stronger effect = higher value.
Test [9] can be described thus: S. cerevisiae growth inhibition in permissive medium (OD615), pilot counter-assay for S. cerevisiae lifespan shortening project, permissive growth control (AID 705;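 active means growth inhibition above 25% in both replicates, a cutoff set 3 SD above the mean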). Particulars: OD615, 24 h, at 10 µM, stronger effect = higher value.
Test [10] in a line: S. cerevisiae growth inhibition in restrictive medium, OD615, pilot screen, restrictive growth control, yeast lifespan reduction project (AID 706;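 active means growth inhibition above a set limit, 3 SD over mean compound inhibition, in both replicates, cut at about 43% in these data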;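 further: modified DeaD lifespan yeast strain shifted to restrictive glucose medium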). The conditions noted are these: OD615, 48 h, at 10 µM, stronger effect = higher value.
Test [11] can be described thus: doxorubicin toxicity protection in MRP-1 cells – H69AR cells, CellTiter-Glo, duplicate, MRP-1 activator project, pilot screen (AID 807;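 active means viability increase at or above a cutoff of the median across tested compounds plus 3 SD, cut at about 8.5% in these data, passing the limit was not always enough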;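 further: compound pretreatment 18-22 h then 72 h combined with doxorubicin; 0% = doxorubicin alone and 100% = vehicle without doxorubicin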). Particulars: H69AR viability with doxorubicin, CellTiter-Glo luminescence; at 10 µM; stronger effect = higher value.
Test [12] is described as follows: viability of HCT116 without oncogenic beta-catenin – human colon tumor cells, pilot screen (AID 823;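 active means cell viability at or below a set limit in both duplicate runs, the limit being the all-compound median minus 4 SD, cut at about 23% in these data, passing the limit was not always enough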;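 further: 0% = wells killed by 20 µM Hyamine and 100% = untreated DMSO cell wells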). Particulars: HCT116 beta-catenin knockout viability, CellTiter-Glo, 60 h; at 10 µM; stronger effect = lower value.
A short description of test [13]: viability of PTEN-null HCT116 cells – cell-based, HCT116 clonal line, CellTiter-Glo, pilot screen (AID 824;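 active means viability at or below 27.92% in each of two runs, the all-compound median minus 4 SD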;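 further: 0% = 20 µM Hyamine control and 100% = vehicle cell control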). Particulars: HCT116 PTEN-deleted viability, 60 h, at 10 µM, stronger effect = lower value.
Test [14] is described as follows: RAM pathway blockade in budding yeast – dse1pr::URA3 reporter, 5-FOA selection, pilot screen (AID 869;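 active means inhibition over a set limit, the all-compound mean plus 3 SD, in both replicate runs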;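 further: 0% = DMSO wells with no growth and 100% = 10 µM 1-NA-PP1 with full growth; RAM network block rescues cells from 5-FOA so hits raise OD615 growth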). The conditions noted are these: S. cerevisiae dse1pr::URA3 5-FOA growth, OD615, 2 d; at 10 µM; stronger effect = higher value; strain carries analog-sensitive mutant Cbk1 kinase.
The nature of test [15]: RAM signaling pathway blockade in yeast – S. cerevisiae, Pdr1DBD-CYC8 efflux-inhibited sensitized strain, primary screen (AID 1298).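 Further: 0% = DMSO untreated cells without growth and 100% = 10 µM 1-NA-PP1 full growth; higher means more yeast growth rescued from 5-FOA killing.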 Particulars: S. cerevisiae cbk1-as DSE1-URA3 strain, 5-FOA growth OD615, 2 d; at 50 µM; stronger effect = higher value.
[16] abbreviates: H69AR cells + 2 uM doxorubicin, measured here: viability with 2 uM doxorubicin, stronger effect = lower value.
Where [17] appears, read: H69AR cells, compound alone cytotoxicity.

Molecules are shown by their SMILES. Results filed as inconclusive are left out. Activity calls are given as the source filed them.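 How the source made its calls, unless noted: active means RAM network inhibition above 8.4% in each of two replicates, 3 SD over the compound average; inconclusive means above 8.4% inhibition in only one replicate; inactive means 8.4% inhibition or less in each replicate.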

These results are taken from PubChem BioAssay.

Sequence of Receptor tyrosine-protein kinase erbB-2 (Homo sapiens) (P04626 whole entry, looked up): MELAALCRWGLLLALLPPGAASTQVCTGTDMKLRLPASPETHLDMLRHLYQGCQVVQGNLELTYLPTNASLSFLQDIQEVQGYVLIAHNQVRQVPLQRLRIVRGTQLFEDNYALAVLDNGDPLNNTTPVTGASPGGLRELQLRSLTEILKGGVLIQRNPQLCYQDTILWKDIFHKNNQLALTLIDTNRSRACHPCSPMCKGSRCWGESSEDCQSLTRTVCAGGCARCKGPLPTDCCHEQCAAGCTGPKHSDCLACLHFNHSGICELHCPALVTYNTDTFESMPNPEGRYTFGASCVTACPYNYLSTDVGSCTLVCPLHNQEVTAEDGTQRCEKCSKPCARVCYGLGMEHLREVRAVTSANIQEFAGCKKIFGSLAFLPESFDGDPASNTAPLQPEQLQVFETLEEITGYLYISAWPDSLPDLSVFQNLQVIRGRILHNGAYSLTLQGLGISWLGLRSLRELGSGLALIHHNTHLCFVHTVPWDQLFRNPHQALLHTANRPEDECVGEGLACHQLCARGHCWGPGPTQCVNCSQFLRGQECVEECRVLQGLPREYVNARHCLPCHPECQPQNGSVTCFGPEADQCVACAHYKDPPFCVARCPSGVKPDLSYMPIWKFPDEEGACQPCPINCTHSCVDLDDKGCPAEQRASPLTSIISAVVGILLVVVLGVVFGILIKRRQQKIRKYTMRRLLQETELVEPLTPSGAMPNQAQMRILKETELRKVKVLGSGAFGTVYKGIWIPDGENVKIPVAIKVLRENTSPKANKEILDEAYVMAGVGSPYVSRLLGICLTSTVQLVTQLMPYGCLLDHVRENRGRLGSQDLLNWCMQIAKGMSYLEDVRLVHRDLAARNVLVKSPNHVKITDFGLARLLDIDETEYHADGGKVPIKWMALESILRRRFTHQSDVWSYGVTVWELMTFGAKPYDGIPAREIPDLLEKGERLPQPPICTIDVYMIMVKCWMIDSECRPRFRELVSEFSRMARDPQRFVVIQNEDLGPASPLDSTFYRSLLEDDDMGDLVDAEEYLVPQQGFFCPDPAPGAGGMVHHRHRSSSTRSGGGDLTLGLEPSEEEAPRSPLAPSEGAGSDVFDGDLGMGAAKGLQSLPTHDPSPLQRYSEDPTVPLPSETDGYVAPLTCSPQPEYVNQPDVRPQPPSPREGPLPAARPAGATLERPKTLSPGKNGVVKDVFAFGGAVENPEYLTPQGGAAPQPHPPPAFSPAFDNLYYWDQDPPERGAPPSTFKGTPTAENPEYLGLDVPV

Take `CCN(CC)Cc1c(C(=O)OC)nnn1-c1nonc1N`: the viability in test [1] is 87%; in test [3], 87% (inactive); in [4] it was 99.6% (inactive); in [5] it was 106% (inactive); in test [6] (setting [16]), 92.1%; in [6] (setting [17]), 106%. The figures for the viability in [12] and in test [13] were 94.2% (inactive) and 102% (inactive), respectively. Also, the Her2 level in [2] is 95.5% (inactive). In [6] (H69AR cells + 2 uM doxorubicin), the differential viability (reversal) is 13.6% (inactive). The results for the inhibition in test [7], in test [8] and in test [14] were -7.4% (inactive), -3.33% (inactive) and 0.645% (inactive), respectively. The growth inhibition was -0.575% (inactive) in test [9] and -3.39% (inactive) in [10]. For the same compound, in test [11], the viability increase is -2.07% (inactive). The RAM network inhibition in test [15] was 0.53% (inactive).

Regarding `COc1cccc(C2CC(c3ccc(F)cc3)Nc3nc(N)nn32)c1` (stereo not given), the viability in test [1] was 100%; in test [3], 100% (inactive); in [4], 99.9% (inactive); in test [5] it was 103% (inactive); in test [6] (setting [16]) it was 99.9%; in [6] (setting [17]) it was 103%. Moreover, the viability in [12] is 102% (inactive); in test [13], 95.5% (inactive). Besides, the Her2 level in [2] was 106% (inactive). Moreover, the differential viability (reversal) in test [6] (H69AR cells + 2 uM doxorubicin) was 3.04% (inactive). The inhibition in [7] is -2.67% (inactive); in [8], 14.9% (inactive); in [14], 0.725% (inactive). Also, the growth inhibition in [9] was -3.78% (inactive); in test [10] it was 4.35% (inactive). Besides, in test [11], the viability increase is -0.39% (inactive). The RAM network inhibition in test [15] was 5.03% (inactive).

Regarding `COc1ccc(-n2c(=O)c3c4c(sc3n3cnnc23)CC(C)CC4)cc1` (stereo not given), the viability in [1] was 95.5%; in test [3], 95.5% (inactive); in [4] it was 67.8% (inactive); in test [5] it was 72.2% (inactive); in test [6] (setting [16]), 51%; in [6] (setting [17]), 72.2%. For the same compound, the viability was 87.8% (inactive) in test [12] and 92.2% (inactive) in test [13]. In addition, the Her2 level in [2] is 88.5% (inactive). In addition, the differential viability (reversal) in test [6] (H69AR cells + 2 uM doxorubicin) is 21.2% (inactive). Further, the inhibition in test [7] was -8.11% (inactive); in test [8], 0.98% (inactive); in test [14], -0.585% (inactive). For the same compound, the growth inhibition in test [9] was -10.9% (inactive); in test [10], 9.5% (inactive). Besides, the viability increase in [11] is -5.52% (inactive). The RAM network inhibition in test [15] was 2.05% (inactive).

Consider `CN(C)C(=O)N1CCN(C(=O)c2ccco2)CC1`, for which the viability in test [1] was 116%; in [3] it was 116% (inactive); in test [4], 94.6% (inactive); in test [5], 101% (inactive); in test [6] (setting [16]) it was 94.6%; in test [6] (setting [17]), 101%. The viability was 102% (inactive) in [12] and 99.5% (inactive) in test [13]. Besides, in [2], the Her2 level was 114% (inactive). The differential viability (reversal) in test [6] (H69AR cells + 2 uM doxorubicin) is 6.83% (inactive). Further, the figures for the inhibition in test [7], in test [8] and in [14] were 2.4% (inactive), -3.83% (inactive) and 2.13% (inactive), respectively. Further, the growth inhibition is 1.14% (inactive) in [9] and 8.06% (inactive) in test [10]. The viability increase in test [11] was -1.78% (inactive). In test [15], the RAM network inhibition is 0.72% (inactive).

Consider `COc1ccccc1-n1c(=O)[nH]c2c(C(N)=O)nc(CC(C)C)nc21`, for which the viability was 81% in [1]; 81% (inactive) in test [3]; 96.8% (inactive) in test [4]; 80.4% (inactive) in test [5]; 93% in test [6] (setting [16]); 80.4% in [6] (setting [17]). Besides, the viability was 97.9% (inactive) in test [12] and 99.5% (inactive) in test [13]. Besides, the Her2 level in test [2] is 109% (inactive). Besides, the differential viability (reversal) in test [6] (H69AR cells + 2 uM doxorubicin) was -12.7% (inactive). The inhibition in test [7] was -2.93% (inactive); in test [8], -2.17% (inactive); in test [14], 1.01% (inactive). Moreover, the results for the growth inhibition in test [9] and in test [10] were -15.9% (inactive) and -13.4% (inactive), respectively. For the same compound, the viability increase in test [11] is -2.94% (inactive). Also, the RAM network inhibition in test [15] was 2.83% (inactive).
